# In ChEMBL document CHEMBL3988442, “University of Dundee, Small-Polar-MMV Screening Library” (2021):
# The campaign covered roughly 48,000 compounds. About 13,000 (27%) showed an effect of 50% or more. Some of the results follow.
# System: Wolbachia pipientis
# Assay: Anti-Wolbachia Cell-Based Screen
# Type: functional
# Design: scale not given: in the data most compounds retested in dose-response had high values
# Settings: 5 µM
row,Structure (SMILES),Percent Effect
1,c1nc(N2CCCCC2Cn2cncn2)c2ccsc2n1 (configuration not stated),0.5498%
2,CN(CCCc1cc(-c2ccccc2)n[nH]1)C(=O)CCCn1cncn1,1.593%
3,CNC(=O)C(C)(C)NC(=O)c1cc(OCC2CCC2)cc(C(=O)OC)c1,-3.572%
4,Cc1cccc(C(=O)N2CCC3(CC(C(=O)N(C)C(C)C)=NO3)C2)c1 (configuration not stated),115.7%
5,COc1ccc(C(=O)N2Cc3cc(C)ccc3OCC2CN(C)C)cc1.Cl (configuration not stated),72.78%
6,CCOC(=O)N(C)C1CCN(Cc2ccsc2)CC1,-3.636%
7,COc1cc(NC(=O)c2cccc(N(C)C)c2)cc(OC)c1,6.421%
8,CCCS(=O)(=O)NC1CCN(c2nnc(C)c(C)c2C#N)CC1,-4.578%
9,COc1nn(C)cc1C(=O)NCC(=O)NCc1cccnc1,-2.836%
10,O=C(N1CCCC1)N1Cc2nccn2CC(Cn2ncccc2=O)C1 (configuration not stated),113.1%
11,OC1(CNC2CCN(Cc3ccncc3)CC2)CCc2ccccc21 (configuration not stated),9.315%
12,CCc1nc(C)c(C(=O)N2C[C@H]3CC[C@@H]2CN(S(=O)(=O)N(C)C)C3)s1,8.94%
13,O=C(O)C(F)(F)F.O=C(c1cscn1)N1CCC2(CN(Cc3nccs3)C2)C1,5.214%
14,CCC(=O)c1ccc(OCC(=O)NC(C)c2ncnn2CC)cc1 (configuration not stated),-19.04%
15,CNc1cc2c(nn1)CCN(C(=O)c1cc(C)no1)C2,125.3%
16,Br.Cc1ccccc1OC1CCN(CC(=O)Nc2ccn(C)n2)CC1,95.2%
17,O=S(=O)(N1CCOCC1)N1CCCCC1CCc1ccc(O)cc1 (configuration not stated),2.652%
18,CCCN(C)c1ccc(C(=O)NCc2ccnc(C)n2)cc1,14.15%
19,CCCOCC1CCN(C(=O)Cn2cccc(C(F)(F)F)c2=O)C1 (configuration not stated),-13.09%
20,Cc1ccc(CN2CCC3(CCN(S(=O)(=O)c4ccccc4)C3)C2)o1 (configuration not stated),-12.36%
21,Cc1noc(C(C)N2CCN(c3ncnc4ccccc34)CC2)n1 (configuration not stated),-16.31%
22,CC(C)c1cc(C(F)(F)F)n2nc(CCC(=O)O)nc2n1,-4.305%
23,N#Cc1ccc(N2CCCN(CC(=O)N3CCNC(=O)C3)CC2)cc1,-15.62%
24,CC(=O)N1CCCN(C(=O)C(C)n2cncn2)CC1 (configuration not stated),98.01%
25,COc1ccc(F)cc1C(C(=O)O)N1CCCN(C2CCCC2)CC1 (configuration not stated),11.4%

row,Structure (SMILES),Percent Effect
1,Cn1c(=O)oc2ccc(NC(=O)N3CCSCC3)cc21,-14.24%
2,CCc1nc(C2CCCN2CC(=O)Nc2sc(C)c(C)c2C)no1 (configuration not stated),-4.711%
3,NCCc1nc(N[C@@H](CO)c2ccccc2)c2ccccc2n1,20.3%
4,CN(C)c1cc(C(=O)N2CCN(S(C)(=O)=O)CC2)ccn1,-8.698%
5,CC(C)C1COC2(CCN(Cc3ccco3)CC2)C1.O=C(O)C(F)(F)F (configuration not stated),8.563%
6,NC(=O)C(NC(=O)CCc1ccc(Cl)s1)c1ccccc1 (configuration not stated),7.544%
7,O=C(O)C(F)(F)F.O=C(c1cccc(Cl)c1)N1CC[C@H]2[C@H]1CCN2CC1CC1,-19.81%
8,COC[C@@]12CCO[C@@H]1CCN(C(=O)C1CC(F)(F)C1)C2,-30.77%
9,Cc1ccsc1C(=O)N1CCCc2c(c(=O)n(C)n2C)C1,9.7%
10,Cc1cc2c(N3CCCC(OCc4cccnc4)C3)ncnc2s1 (configuration not stated),0.4664%
11,O=C1NC[C@@]2(C(=O)O)CN(Cc3cccc(OC4CCCC4)c3)C[C@@H]12,-26.72%
12,CNC(=O)CN1CC[C@H]2CN(C(=O)c3ccccc3F)C[C@H]2C1.O=C(O)C(F)(F)F,86.74%
13,CC(C)CN1C[C@H]2C[C@H](C(=O)N3CCCC3)[C@@H](C1)O2.O=C(O)C(F)(F)F,105.1%
14,COCC(=O)N1Cc2nccn2CC(CN(C)Cc2cccnc2)C1 (configuration not stated),3.316%
15,COc1ccc2nnc(CCC(=O)Nc3nc4c(s3)CCC4)n2n1,122.5%
16,Cc1nn(-c2ccccc2Cl)c(C)c1CCC(=O)O,123.4%
17,COCC(=O)N1CCCC2(CCN(CCN3CCCC3)CC2)C1.O=C(O)C(F)(F)F.O=C(O)C(F)(F)F,18.87%
18,O=C(NCCOc1ncc(Cl)cc1Cl)c1ccncc1F,-4.331%
19,Cc1nc(C)n(CC2CCCN2Cc2cscn2)n1 (configuration not stated),-0.8371%
20,Cc1nc(CSCCC(=O)NCC(=O)NC(C)C)cs1,3.002%
21,CC1CCC(N2CCC(NS(=O)(=O)CCCF)CC2)CC1 (configuration not stated),-1.792%
22,CCc1nc(CN(C)C2CCCN(c3cccnn3)C2)no1 (configuration not stated),81.94%
23,Cc1ccc(Nc2nccc(C3CCN(C(=O)CO)C3)n2)nc1 (configuration not stated),147.3%
24,CNC(=O)C1CN(c2ccnc(C)n2)CCN1Cc1ccccc1 (configuration not stated),49.78%
25,CC(=O)N1CCO[C@@H]2CN(S(=O)(=O)c3ccc(F)cc3)CC[C@@H]2C1,115.5%

row,Structure (SMILES),Percent Effect
1,COCc1ccccc1CNCc1c(C)nn(C)c1N(C)C,5.243%
2,Nc1ncc(CN2CCC(CCC(=O)NC3CC3)CC2)cn1,2.927%
3,NC(=O)N1CCCC(C(=O)NCCc2nc(Cc3ccccc3)no2)C1 (configuration not stated),5.914%
4,Cc1noc(C)c1CCCNC(=O)C1CCN(C(=O)C2CCC2)CC1,9.148%
5,CCCn1cc(-c2ccnc(NC3CCc4ccccc4C3)n2)c(C)n1 (configuration not stated),0.5444%
6,CCC(CNC(=O)c1ccc(C(N)=O)cc1)Oc1cccc(F)c1 (configuration not stated),-8.287%
7,CC(C)Cc1ncc2c(n1)CN(c1nc(N(C)C)nc3c1CCCC3)C2,27.68%
8,CN(C(=O)CN1CCCc2cc(F)cc(F)c21)c1ccccc1,-11.45%
9,CC(C(=O)NC1(C#N)CCCCC1)N1CCc2c(ncn2C)C1 (configuration not stated),-1.256%
10,CO[C@H]1CC[C@H]2[C@H]1OCCN2C(=O)C1=CCCC1,2.583%
11,COc1cccc(F)c1CN1CCC(c2nccc(C)n2)C1 (configuration not stated),140.3%
12,CC1N(c2cnn(C)c2)C(=O)COC12CCN(c1ccccn1)CC2.O=C(O)C(F)(F)F (configuration not stated),138.6%
13,CCOC[C@@H]1CCC[C@]12CN(S(=O)(=O)c1cn(C)cn1)CCO2,118.4%
14,Cc1noc(C)c1CN1C[C@@H]2CCCO[C@@H]2[C@H](Nc2ccccn2)C1.O=C(O)C(F)(F)F.O=C(O)C(F)(F)F,91.6%
15,O=C(Nc1cnn(Cc2ccc(Cl)cc2)c1)N[C@@H]1C=C[C@H](CO)C1,-9.454%
16,CN1[C@H](CN2CCCC2)C[C@@H]2CN(Cc3ccoc3)CC[C@@H]21.O=C(O)C(F)(F)F.O=C(O)C(F)(F)F.O=C(O)C(F)(F)F,3.946%
17,CCN1CC(C(=O)NCc2noc(Cc3ccccc3)n2)CCC1=O (configuration not stated),-8.005%
18,CCN(C(=O)CN1CCC(c2cc3ccccc3[nH]2)CC1)C1CC1,-6.072%
19,CCOc1ccc(C#N)cc1NCC(=O)NC(=O)NC,104.9%
20,CCc1noc(C)c1C(=O)NCc1c(C)nn(CCOC)c1C,-2.688%
21,CC(C)Cn1cncc1CNC1CCSCC1,2.151%
22,CN(C)CCCn1ccnc1C1CCN(C(=O)Cc2cccnc2)CC1,-18.68%
23,CCC(CC)c1cc(CNC(=O)N2CCOC(C)C2)on1 (configuration not stated),0.178%
24,COC(=O)[C@@H]1C[C@@H](O)CN1Cc1ccn(-c2ccc(F)cc2)n1,-13.47%
25,O=C(Nc1ccc(-c2ccccc2)cn1)C1CCN(C(=O)C2CC2)CC1,26.94%

row,Structure (SMILES),Percent Effect
1,O=C(CC1CCC2(CC1)CCN(Cc1cccnc1)CC2)N1CC=CC1.O=C(O)C(F)(F)F.O=C(O)C(F)(F)F,82.49%
2,CC(NC(=O)N1CCN(c2cccs2)CC1)c1ccncc1 (configuration not stated),-4.876%
3,CC(C)n1c2ccccc2c2c1cc(C(=O)O)n2C(=O)N(C)C,98.97%
4,Cc1cc(C)n(CC(=O)N2CCCCC2CCc2cccs2)c(=O)n1 (configuration not stated),103.5%
5,CC(=O)NC[C@H]1COCc2nc3cc(S(C)(=O)=O)ccc3n21,-22.59%
6,COc1ccc(C2(NCc3c(C)nc4c(C)cccn34)CCCC2)cc1.O=C(O)CC(O)(CC(=O)O)C(=O)O,147.1%
7,COc1ccc(-c2cccc(-c3ccn(CC4COCCO4)n3)c2)nn1 (configuration not stated),-12.89%
8,O=C(N[C@H]1CN(c2nc(CO)cs2)C[C@@H]1C1CC1)C1CCCCC1,92.34%
9,O=C(c1ccno1)N1CCN2C(=O)N(Cc3ccc(F)cc3)C[C@H]2C1,-2.469%
10,Cn1cc(CC2CCN(C(=O)NCCCc3ccc(O)cc3)C2)cn1 (configuration not stated),109.7%
11,Cc1oncc1C(=O)N1CCC2(CCN(Cc3ccccn3)C2=O)C1 (configuration not stated),-15.28%
12,O=C(c1cncc(N2CCC3(CC2)NCCNC3=O)n1)N1CCCCC1,-23.93%
13,C[C@@H]1CN(CCCOc2ccc(F)cc2)CC[C@@]1(O)C1CCOCC1,97.34%
14,CSc1ccc(CN(C(=O)c2cc(=O)[nH]c(=O)[nH]2)C2CC2)cc1,1.499%
15,Cc1nc(C)n(C2CCCN(C(=O)CCCc3ccccn3)C2)n1 (configuration not stated),81.77%
16,Cc1nc(C)c(S(=O)(=O)NC(=O)c2ccoc2)s1,99%
17,O=C(CC1Cn2ncnc2NC1=O)Nc1ccc(F)c(F)c1 (configuration not stated),110.9%
18,Cc1nc(N(C)C)cc(C2(C)CCNCC2)n1,111%
19,Cn1nc2c(cc1=O)CN(CCCOc1ccc(C#N)cc1)CC2,-8.416%
20,CCCc1nnc(NC(=O)NC2CCOc3ccccc32)s1 (configuration not stated),-4.049%
21,Cc1ccoc1C(=O)NCCOc1ncc(Cl)cc1Cl,-11.16%
22,O=C(O)C(F)(F)F.O=C([C@H]1C[C@@H]2CCN(C3CCOCC3)C[C@@H]2O1)N1CCOCC1,-5.423%
